The labels stand for the following.
B1: chr5:14398947:14399058:+|CDS|ENSG00000038382|unk|total|mutant (ssRNA)
RNA: GGGAGUUCUACAGUCCGACGAUCCCCAAAAACCUUAAUUCGAAAGGGUCGAGAACGGCAUCUCUUCCUUUUUGAAAUGUCCUCCGUAUUCCGUAAAGAAGUGAAAGAUUCCAGUGGGAGAAGCAAGUACCUUUAUAAAAGCAACAACAGAGGAUUGAGCAUCA
B2: chr1:206903316:206905147:-|three_prime_utr|ENSG00000162894|control|control|control (ssRNA)
RNA: GGGAGUUCUACAGUCCGACGAUCUCUGUGCCCUGAGCAUGGCUCUGCCCCCAGGUCGUCUUGCACACCUUGGCAGCCCCCUGUAGUUGACAGGUAAGCUGUAGGCAUGUAGAGCAAUUGUCCCAAUGCCACUUGCUUCCUUUCCAACAGAGGAUUGAGCAUCA
B3: chr3:31657911:31664018:-|three_prime_utr|ENSG00000144645|control|control|control (ssRNA)
RNA: GGGAGUUCUACAGUCCGACGAUCGGGUUUUUCUUGCUGAGCCCCCAAGACUGGAUAAAUACCAGGCAGGGGAAGGGAUGGACUAGGGCAGCUCGGUUCUGACUCCAGCUUUGGACAAGGCUUCAGGACAGGUUUUCUGCCACACAACAGAGGAUUGAGCAUCA
B4: chr2:190659421:190659522:+|CDS|ENSG00000138386|unk|FALSE|unique (ssRNA)
RNA: GGGAGUUCUACAGUCCGACGAUCAGAGACUGGGUCACAAACCCUGGGCUUUUCAAUCAGCCACUGACUUCCCUUCCUGUCAGUAGCAUACCCAUCUAUAAAUUACCAGAGGGAUCACCAACAUGGCUGGGAAUAUCCUGCAGUCAACAGAGGAUUGAGCAUCA
B5: chr10:16593140:16593241:-|3pUTR|ENSG00000148484|unk|total|mutant (ssRNA)
RNA: GGGAGUUCUACAGUCCGACGAUCUUAUUUUUCUUUUCACUCUCUUUCUAAUGCUUCCCACCUUACCUUUCCGAUUCUUUUGCCCGGUGGGAGAUUGUUAUAAGGUCUUUAAACCAUUUCCAUUUGUUUCUUUAACAUUACCAACAACAGAGGAUUGAGCAUCA
B6: chr5:72207278:72207408:+|3pUTR|ENSG00000131711|msi1_unk|FALSE|overlapping (ssRNA)
RNA: GGGAGUUCUACAGUCCGACGAUCAGAGAACAAUGACCUCAUUUUAUUUUCUAUGUUAGUUAUUUAUUUCAAAAUUAACAUUUUAGUUGAUUUUUGUCUGAUAAGUCUAUGUUUUGCACUGCUAACUAUGAUGAGGGUUUAAAACAACAGAGGAUUGAGCAUCA
B7: chr7:137014887:137014989:+|CDS|ENSG00000181072|unk|FALSE|unique (ssRNA)
RNA: GGGAGUUCUACAGUCCGACGAUCGCUACUUGGCUACUGAUUAGAGAACGCAAAAUGAAUAACUCAACAAACUCCUCUAACAAUAGCCUGGCUCUUACAAGUCCUUAUAAGACAUUUGAAGUGGUGUUUAUUGUCCUGGUGGCUCAACAGAGGAUUGAGCAUCA
B8: chr1:204554719:204554820:+|3pUTR|ENSG00000198625|unk|FALSE|unique (ssRNA)
RNA: GGGAGUUCUACAGUCCGACGAUCAAGUACUUUCUUUUGACAGAAAUUUUCAUUCUGCUUGCCAUUGCUAUAUUCUCCCUUUAUAGGAGCCAUUGGAUUUCUUUCCUUUUGUGGGAAAUGUCCCAUUAGCAUUUUCAGAUCUUUCAACAGAGGAUUGAGCAUCA
B9: chr6:105096826:105097152:-|3pUTR|ENSG00000112276|msi1|FALSE|unique (ssRNA)
RNA: GGGAGUUCUACAGUCCGACGAUCACUUGCAACCUAGUUUUAAAAUACAUGAGGAUUUUAUGAAAGCUUUAUACAGACAUUUAUAGGAAACUCAUUCUUUGAUUUUAGGUGCCAUUUAAAUUGAUAACACUUACUUUAUAAAAACAACAGAGGAUUGAGCAUCA
B10: chr6:117694021:117694122:+|CDS|ENSG00000153989|msi1|FALSE|unique (ssRNA)
RNA: GGGAGUUCUACAGUCCGACGAUCGCUGUCUCCGGAAGAUGGAAAAGCAGAUAUUGUAAGAGCUGCUCAGGACUUUUGCCAGUUAGUAGCCCAGAAGCAAAAGAGACCCACAGAUUUGGAUGUAGAUACGUUAGCCAGUUUACUCAACAGAGGAUUGAGCAUCA
B11: chr8:41263181:41263319:-|3pUTR|ENSG00000104332|msi1|FALSE|unique (ssRNA)
RNA: GGGAGUUCUACAGUCCGACGAUCCUUAAGUGAUUUGCCUGUAAUUUUGGAUGAUUAAAAAAUGUGUAUAUAUAUUAGCUAAUUAGAAAUAUUCUACUUCUCUGUUGUCAAACUGAAAUUCAGAGCAAGUUCCUGAGUGCGUGGCAACAGAGGAUUGAGCAUCA
B12: chr10:17237356:17237519:+|3pUTR|ENSG00000026025|msi1_unk|total|mutant (ssRNA)
RNA: GGGAGUUCUACAGUCCGACGAUCAGACCGAUUUGGAACCGGAAUAAGCUCCCGUUCUUAACAACCGACACUCCUACAAGAUUCCGAAAAAAGUUUACAACAUAAUCCCGUUUACAGAAAAAUCUUGUGCCCGAAUACUUUUUACAACAGAGGAUUGAGCAUCA
B13: chr12:76028832:76028933:-|3pUTR|ENSG00000139289|msi1|FALSE|unique (ssRNA)
RNA: GGGAGUUCUACAGUCCGACGAUCAAAGGAAAAGACUGGAUAAACACAGGAUUUUCAGUAAGAAAACAACCCCAGUCUUGUCUUAGAAGCCACUUGUUGAGGAGUCUGUUGGGGGAAAAAAGAGGAUAUGCUUUUAAAGGUAGACAACAGAGGAUUGAGCAUCA
B14: chr6:117694021:117694122:+|CDS|ENSG00000153989|msi1|total|mutant (ssRNA)
RNA: B10 RNA with U83C, A84C, U86C, A87C, U122C, A123C, U131C, A132C
B15: chr10:17237356:17237519:+|3pUTR|ENSG00000026025|msi1_unk|FALSE|overlapping (ssRNA)
RNA: GGGAGUUCUACAGUCCGACGAUCAGAUAGAUUUGGAAUAGGAAUAAGCUCUAGUUCUUAACAACCGACACUCCUACAAGAUUUAGAAAAAAGUUUACAACAUAAUCUAGUUUACAGAAAAAUCUUGUGCUAGAAUACUUUUUACAACAGAGGAUUGAGCAUCA
B16: chr8:41263181:41263319:-|3pUTR|ENSG00000104332|msi1|total|mutant (ssRNA)
RNA: B11 RNA with U75C, A76C, U83C, A84C
B17: chrX:120258281:120258382:+|3pUTR|ENSG00000177485|msi1|FALSE|bound_elsewhere (ssRNA)
RNA: GGGAGUUCUACAGUCCGACGAUCUGUACAAUCUUCCCUGUCAUGACUUUAAGUUCUACUUUUCAUUAACCAUGGCCUGAUAUUAGUUCUUAGAGCUUCUUGUGGCAAAAAUAAAAUGAUUUAAUUCUGAUGUUUGAGUGCGUGCAACAGAGGAUUGAGCAUCA
B18: chr1:62654060:62654161:-|CDS|ENSG00000116641|unk|FALSE|unique (ssRNA)
RNA: GGGAGUUCUACAGUCCGACGAUCCUUGUUUUCUACCCAUCUCUUAUCCCAACUUUUUACAAAGGUGCCCCUUACCGAAGCAGUAGAUCCAGUGGAUUUGGAAGAUUACCUCAUUACUCAUCCUUUGGCUGUGGAUUCUGGGCCCAACAGAGGAUUGAGCAUCA
B19: chr8:86558718:86558819:+|3pUTR|ENSG00000085719|unk|total|mutant (ssRNA)
RNA: GGGAGUUCUACAGUCCGACGAUCCUGUUGUUGUUUUUGUUUACUUUCAUAUGAUGAAAAUGCUGUGUUUAAGUGUUUGUCAACCGGAAGAAUGGAAAACUGUUGGGAUGAUGUGGUUUGCAGGUUGCUGUGCCUGAUUCACAGCAACAGAGGAUUGAGCAUCA
B20: chr13:20822168:20822271:-|CDS|ENSG00000132953|unk|FALSE|unique (ssRNA)
RNA: GGGAGUUCUACAGUCCGACGAUCUCGAAAAAUCAGAGAAGAUUCAGAUAUGGCACAAGAUUCUCUGCAGUGCCUUGCCCAGUUAGCUUCUCUUCAUGGACCCAUCUUCCCAGAUGAAGGAUCACAAGUUGAUUAUCUAGCACACAACAGAGGAUUGAGCAUCA
B21: chr21:43758806:43758907:+|3pUTR|ENSG00000160209|msi1|FALSE|unique (ssRNA)
RNA: GGGAGUUCUACAGUCCGACGAUCACUUUCUUAAUCCAGUUUUUCAAACUUCUCCCUGUAGACCGUAAGGAUGAAUUCCACAAUAGGAUCCUUUUUAAAAUCGAUUUUAAAUUGUUGCCUAGUCCUGCCAAGGUUAUUAUGUGCCAACAGAGGAUUGAGCAUCA
B22: chr14:21351797:21351898:-|3pUTR|ENSG00000092201|msi1|FALSE|unique (ssRNA)
RNA: GGGAGUUCUACAGUCCGACGAUCGAGGAAGGCUCAAAGGAGUCAACAUUUAUAUCUGGAAGGGACAAGUCAUGCCUUGGGCCUAGAAUACCCUGAUGAGAAAAGAGAAGAGGAAGGGAGGCCAUAUCUACAACACAGCCUCUCCAACAGAGGAUUGAGCAUCA

Changes are numbered by the printed parent chain. Whole data set: some 5,800 sequences, median “enrichment r” near 0.54, cut for the highest 2% near 16. The sample as a whole holds a higher share of the highest values than the screen did.

The target of the test is MSI1 full-length (mouse, UniProt Q61474 1-362). Put plainly: nsRBNS (natural sequence RNA bind-n-seq); RBNS binding buffer (assumed for nsRBNS): 25 mM Tris pH 7.5, 150 mM KCl, 3 mM MgCl2, 0.01% Triton X-100, 500 ug/ml BSA, 20 U/ml SUPERase-In, 4 C; UNK is unkempt and MSI1 is Musashi-1; names of the RNAs are library labels; protein concentration not given here; high values mean tight binding.
MSI1 full-length, sequence (Q61474 whole entry): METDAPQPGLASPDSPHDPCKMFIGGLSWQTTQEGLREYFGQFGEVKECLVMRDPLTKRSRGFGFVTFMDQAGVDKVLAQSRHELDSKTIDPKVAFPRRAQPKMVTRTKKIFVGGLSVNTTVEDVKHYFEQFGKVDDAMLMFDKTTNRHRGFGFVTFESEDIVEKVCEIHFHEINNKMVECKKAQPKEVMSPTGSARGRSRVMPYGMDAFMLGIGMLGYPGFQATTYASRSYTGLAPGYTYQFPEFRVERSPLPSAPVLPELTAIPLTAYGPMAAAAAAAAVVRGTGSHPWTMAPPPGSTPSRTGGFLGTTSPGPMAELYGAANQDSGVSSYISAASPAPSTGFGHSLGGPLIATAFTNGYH
In turn, B1 returned a binding signal of 0.383 enrichment R.

The molecule B2 returned a binding signal of 0.397 enrichment R.

As for B3, the binding signal stood at 0.515 enrichment R.

Regarding B4, the binding signal is 0.584 enrichment R.

B5 yielded a binding signal of 1.23 enrichment R.

On to B6, for which the binding signal was 1.11 enrichment R.

With B7, the binding signal came to 0.188 enrichment R.

In the case of B8, the binding signal amounted to 0.583 enrichment R.

Molecule B9 displayed a binding signal of 1.13 enrichment R.

Turning to B10, the binding signal came out at 17.5 enrichment R.

On to B11, for which the binding signal came to 21.3 enrichment R.

B12 returned a binding signal of 0.307 enrichment R.

Take B13: the binding signal turned out to be 0.854 enrichment R.

The molecule B14 yielded a binding signal of 0.409 enrichment R.

Take B15: the binding signal was found to be 20.9 enrichment R.

Turning to B16, the binding signal turned out to be 0.429 enrichment R.

B17: the binding signal stood at 0.662 enrichment R.

With B18, the binding signal was found to be 0.626 enrichment R.

In turn, B19 came in with a binding signal of 0.342 enrichment R.

Consider B20, for which the binding signal was determined as 0.341 enrichment R.

Consider B21, for which the binding signal was determined as 0.936 enrichment R.

The molecule B22 had a binding signal of 0.748 enrichment R.
